This is an account of results in PubChem BioAssay (NCI).

Each structure is given as a SMILES string. This is part of a sample that, as a whole, favours compounds with a hit. Of some 83,000 tested, about 20% had one in any assay.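 Compound tested at a single concentration for 48 hours in 96-well plates; a percent growth value below 10 was scored as active.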 Unmarked numbers belong to inactive results. Active and inactive are the calls of the source.

Holding throughout (test): NCI-60 one-dose screen, 48 h (100 = growth as untreated, 0 = no growth, -100 = all killed)
What all share (conditions): 10 µM unless noted

Assay [1] deals with SK-MEL-2 melanoma.
Assay [2] concerns EKVX NSCLC.
For assay [3], the system named is SN12C renal.
Assay [4] concerns UO-31 renal.
For assay [5], the system named is TK-10 renal.
The test system of assay [6] is ACHN renal.
For assay [7], the system named is CAKI-1 renal.
Assay [8] has as its system A498 renal.
Assay [9] concerns CCRF-CEM leukemia.
Assay [10] concerns MOLT-4 leukemia.

Regarding `NC(=O)c1c(NC(=O)COC(=O)Cc2ccccc2F)sc2c1CCC2`, the growth in [1] is 99.9%; in assay [2], 101%; in assay [3], 109%; in assay [4] it was 72.6%; in assay [5], 124%; in assay [6], 109%. Also, the growth in assay [7] is 99%; in [8], 117%; in assay [9], 108%; in [10] it was 86.6%.
As to `Cc1cc(NN=C(c2ccc(O)cc2)c2ccc(O)cc2)c([N+](=O)[O-])cc1[N+](=O)[O-]`, the growth in assay [1] is 0.57% (active); in [2], 14.9%; in assay [3], 74.2%; in [4], 6.74% (active); in [5] it was 51.4%; in assay [6] it was 43.7%. The growth was 65.1% in assay [7], 85.9% in [8], 119% in assay [9] and 108% in [10].
As to `CC(=O)n1cc(C=O)c2ccccc21`, the growth in [1] is 97.9%; in assay [2] it was 109%; in [3] it was 97.7%; in assay [4] it was 72%; in assay [5], 100%; in assay [6] it was 106%. The growth in assay [7] is 100%; in assay [8], 113%; in assay [9], 80.9%; in assay [10] it was 91%.
For `CC(C)CCNCC(C)(C)O`, the growth was 107% in assay [1]; 106% in [2]; 110% in assay [3]; 92.3% in [4]; 104% in assay [5]; 107% in [6]. For the same compound, the growth was 99.1% in [7], 105% in assay [8], 116% in [9] and 110% in [10].
For the compound `CCCCCn1sc(=O)n(Cc2ccc(CNC(=O)OCc3ccc4cccc(O)c4n3)cc2)c1=O`, the growth in assay [1] is 39.3%; in assay [2] it was 28.7%; in assay [3], -79.7% (active); in [4] it was -100% (active); in assay [5], -54% (active); in assay [6], -100% (active). In addition, the growth was -74.9% (active) in assay [7], 4.89% (active) in assay [8], 7.05% (active) in assay [9] and 1.87% (active) in [10].
Regarding `CC(=O)OC[C@]12CC[C@@H](C(=O)CBr)[C@@H]1[C@H]1CC[C@@H]3[C@@]4(C)CCCNC(C)(C)[C@@H]4CC[C@@]3(C)[C@]1(C)CC2`, the growth in [1] is -80.8% [100 µM] (active); in assay [2], -81% [100 µM] (active); in [3] it was -37.8% [100 µM] (active); in assay [4] it was -99.3% [100 µM] (active); in assay [5], -92.4% [100 µM] (active); in [6], -90.1% [100 µM] (active). In addition, the growth in [7] was -96.1% [100 µM] (active); in assay [8], -84.5% [100 µM] (active); in assay [9], -32.5% [100 µM] (active); in assay [10], -23.2% [100 µM] (active).
For the compound `CC(C)(C)c1cc(C(=O)Nc2cc3ccccc3cc2C(=O)NCCN)cc(C(C)(C)C)c1`, the growth in [1] was -48.8% (active); in assay [2], -72.9% (active); in assay [3] it was -64.8% (active); in [4], -85.6% (active); in [5], -85.9% (active); in [6] it was -92.3% (active). For the same compound, the growth in [7] was -84.4% (active); in assay [8], -90.7% (active); in assay [9] it was -49.6% (active); in [10], -38.6% (active).
Turning to `Nc1ccc2c(c1)Cc1cc(NC(=O)C(F)(F)F)ccc1-2`, the growth in [1] is 98.6%; in assay [2], 79.9%; in assay [3], 97.6%; in assay [4], 75.7%; in assay [5], 106%; in assay [6], 104%. In addition, the growth was 96.3% in assay [7], 84.6% in assay [8], 86.3% in assay [9] and 109% in assay [10].
Take `COc1ccc(CC(C#N)c2ccc(Cl)cc2)cc1` (stereo not given): the growth was 80% in assay [1]; 90% in assay [2]; 99.7% in assay [3]; 102% in assay [4]; 109% in assay [5]; 102% in [6]. The growth is 68.9% in assay [7], 49.7% in assay [8], 76.5% in [9] and 72.7% in assay [10].
As for `O=C(Nc1ccc(Oc2ccc(F)cc2)c(Cl)c1)c1cnccn1`, the growth in assay [1] is 53.6%; in assay [2] it was 78%; in assay [3] it was 69.8%; in assay [4], 65%; in [5] it was 85.8%; in [6], 94.1%. Moreover, the growth was 49.7% in assay [7], 67.7% in [8], 64.1% in assay [9] and 45.1% in [10].
As to `Brc1ccc(-c2nnc3c4[nH]ccc4ncn23)cc1`, the growth is 92.2% in [1]; 77.5% in assay [2]; 90.5% in [3]; 58.6% in assay [4]; 89.4% in assay [5]; 78.7% in assay [6]. Also, the growth is 87.3% in [7], 70.6% in [8], 97.3% in [9] and 77.2% in assay [10].
Turning to `Cn1cc(-c2nnc(-c3cn(C)c4ncccc34)s2)c2ccccc21`, the growth in assay [1] is 79.8%; in assay [2], 70.7%; in assay [3], 50.3%; in assay [4], 39%; in assay [5], 79.9%; in [6], 86.6%. The growth was 47% in assay [7], 31% in assay [8], 38.3% in assay [9] and 47.9% in assay [10].
With `O=C(N[C@@H]1CCCc2ccccc21)[C@H](CCC(=O)N1CCN(C2CCCCC2)CC1)N1C(=O)[C@@H](N2C(=O)OC[C@@H]2c2ccccc2)[C@H]1/C=C/c1ccccc1`, the growth in [1] is 20.6%; in assay [2] it was 51.2%; in [3] it was 25.4%; in [4], 21%; in [5] it was 47%; in assay [6], 36.4%. In addition, the growth in assay [7] is 37.9%; in [8] it was 31.8%; in assay [9], 22.8%; in assay [10], -1.99% (active).
